This excerpt belongs to a sample that is enriched for hits.
Pf Dd2 inh: qHTS Primary assay for Inhibitors of Plasmodium falciparum Dd2 growth in vitro; P. falciparum Dd2 growth, SYBR Green, 72 h; Potency, µM (series often up to 28.9 µM), actives largely listed as inhibitors; actives 4.3% (n = 120,000); AID 1347417, 2020; active = well fitted inhibition curve with a large enough effect; note: nearly all actives have a fitted effect of over 65% in size
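Readout: SYBR Green fluorescence, 485 nm excitation, 535 nm emission, after ~16 h lysis at 37C. Before that, Dd2-infected red cells (2.5% hematocrit) grew 72 h with compound, 29 uM top final concentration.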
Each line names hits and unclear results; the compound was inactive in the other large screens.

CNC(=O)C(C)(C)N1CCC[C@H]1C(=O)N1CCOCC1	none
COc1ccc(C(=O)NC2CCN(c3cnn(Cc4ccccc4)c(=O)c3)CC2)cn1	none
O=C(c1ccco1)N1CCC2(CCCCO2)CC1	none
C=Cc1ccc(Cn2c(=O)n(CC3CCC(C(=O)NC(C)C)CC3)c(=O)c3sccc32)cc1 (centres undefined)	Pf Dd2 inh 11µM
COc1ccc(-c2cn3c(n2)sc2cc(C(=O)Nc4ccc(C)c(Cl)c4)ccc23)cc1	Pf Dd2 inh 6.31µM
COc1ccc(CCc2nc3nccc(-c4cc(OC)c(OC)c(OC)c4)n3n2)cc1	none
CCCS(=O)(=O)N[C@@H]1CN(Cc2ccccn2)C[C@H]1CN(C)C	none
CCOc1ccccc1NC(=O)c1c(NCc2sccc2C)sc2c1CCC(C)C2 (centres undefined)	Pf Dd2 inh 5.6µM
CC(=O)N[C@H]1C[C@@H](Cc2cc(CN(C)c3ccccc3)on2)C1(C)C	none
COC(=O)C(=O)N[C@H]1C[C@@H](Cc2cc(-c3ccccc3)on2)C1(C)C	none
COc1cc(-c2ccnc3nc(CCc4ccccc4)nn23)cc(OC)c1OC	Pf Dd2 inh 11µM
Cc1nnc(NC(=O)CSc2nnc3c(n2)[nH]c2ccccc23)s1	none
O=C(NCC12CCCC=C1N(Cc1ccccc1)C(=O)CC2)c1ccncc1 (centres undefined)	none
Cc1nc(-c2cn(C3CCCN(C(=O)c4ccc(C)s4)C3)nn2)no1 (centres undefined)	none
CCCN1CCN(CCCNC(=O)c2ccc3c(c2)sc2nc(-c4ccc(OCC)cc4)cn23)CC1	Pf Dd2 inh 1.26µM
COC1C(=O)N(C2CCN(C(=O)c3cnn(C)c3)CC2)C12CCOCC2 (centres undefined)	none
CCNC(=O)c1cccnc1OC1CCN(C(=O)CCCc2ccccc2)C1 (centres undefined)	none
Cc1noc(-c2ccc3c(c2)OCO3)c1C(=O)NC(C)CCc1ccccc1 (centres undefined)	none
CCN(Cc1ccncc1)C(=O)CCC[C@@H]1[C@H]2CCCN3CCC[C@@H](CN1Cc1cccnc1)[C@@H]23	none
C#CCN(C)Cc1nc(C2(O)CCN(C)CC2)cs1	none
O=C1Nc2ccccc2CN(CC2CCOCC2)C12CCNCC2	none
COc1cccc(C2C=C(c3ccccc3)Nc3c(C(=O)Nc4ccccc4)cnn32)c1OC (centres undefined)	none
NCc1ccccc1-c1cnc2ccccc2c1	Pf Dd2 inh 10µM
Cc1ccc(C)c(NC(=O)CSc2nccn2-c2cccc(C)c2C)c1	Pf Dd2 inh 3.55µM
COc1ccc(-c2nc3cc(C)ccc3cc2CN2CCN(C)C(CCO)C2)cc1 (centres undefined)	Pf Dd2 inh 10µM
C[C@@H](NC(=O)COc1ccccc1)c1c(-c2ccc(Cl)cc2)noc1C(=O)O	none
O=C(c1ccc2c(c1)OCCO2)N(Cc1cccnc1)c1nc2ccc(Cl)cc2s1	none
CN1CCCC1c1nc(C2CN(S(=O)(=O)c3ccc4c(c3)CCC4)C2)no1 (centres undefined)	none
COc1cccc(-c2cc3c(=O)n(CCNC(=O)c4cc5ccccc5[nH]4)ccn3n2)c1	none
COc1cccc(NC(=O)Cn2nc3n(c2=O)CCCCC3)c1	none
CN1C(=O)C2(CCN([S+](=O)([O-])c3cccc(C(F)(F)F)c3)C2)c2ccccc21 (centres undefined)	none
O=C(NCCc1ccncc1)C1c2ccccc2C(=O)N(c2ccccc2)C12CCCCC2 (centres undefined)	none
Cn1nnnc1C1CCCN(C(=O)CCCc2ccccc2)C1 (centres undefined)	none
CCc1nc2ccc(C(=O)NCc3ccc(N(C)C)cc3)cc2nc1CC	Pf Dd2 inh 3.55µM
COC(=O)c1c(NC(=O)c2ccc(OC)cc2OC)sc2c1CCCCC2	none
O=C(Nc1sc2c(c1C(=O)Nc1ccccc1)CCC2)c1ccc(Br)cc1	none
CCN(C(=O)Cn1cc(C(=O)c2ccc(F)cc2)c(=O)c2ccc(C)nc21)c1cccc(C)c1	Pf Dd2 inh 8.9µM
O=C(Nc1cccc(F)c1)N1CCC(O)(c2csc(CN3CCc4ccccc4C3)n2)CC1	none
COc1ccc(N2CCN(C3CCCN(CC(N)=O)C3)CC2)cc1 (centres undefined)	none
CC(C)NC(=O)N1CCC2(CC1)CN(C(=O)NC(C)C)CCO2	none
O=C(NCc1ccncc1)C1CN(C(=O)c2cc(F)ccc2F)CC12CCOCC2 (centres undefined)	none
Cc1ccccc1CC(=O)NCc1nnc2c(-c3nc(C(C)C)no3)cccn12	none
O=C(NCC1(COc2ccccc2)C[C@@H](O)[C@@H](O)C1)c1ccno1 (some centres undefined)	none
CN(C)c1ccc(C(=O)N2CCN(S(C)(=O)=O)[C@H](C(=O)N[C@@H](CC3CCCCC3)C(N)=O)C2)cc1	none
NC(=O)[C@@H]1CN(C(=O)CC2CC2)C[C@H]1COc1ccccc1	none
CC(C)NC(=O)C(C)[C@@H]1CC[C@@]2(C)CC[C@H](NC(=O)CC(C)(C)C)[C@@H](C)[C@@H]2[C@H]1O (some centres undefined)	Pf Dd2 inh 6.3µM
CCOc1ccccc1NC(=O)C1=C(C)Nc2ncnn2C1c1ccc(C)o1 (centres undefined)	none
O=C(c1ccc2c(c1)N(Cc1ccc(Cl)cc1)C(=O)c1ccccc1S2=O)N1CCOCC1 (centres undefined)	none
COc1ccc(CNC(=O)[C@@H]2C[C@@H](c3ccc(F)cc3)N(Cc3ccccc3)C2)cc1OC	none
COc1cc(-c2noc(CN3CCN(c4ccccc4)CC3)n2)cc(OC)c1OC	none
O=C1CCN(C(=O)c2cccc3[nH]ccc23)CCCCCCN1	none

Source: PubChem BioAssay (National Center for Advancing Translational Sciences (NCATS))
